Calls of active or inactive are those of the source. Unless noted, how the calls were made is not given here.
What was measured:
[1] = tested on: Wnt5a (protein binding on small-molecule microarray); assay: small molecules binding Wnt5a protein – biophysical, small-molecule microarray, 635/667 nm fluorescence, primary screen (AID 1142); conditions: 635 nm fluorescence, higher = more signal;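 further: fluorescence read at 667 nm with signal to noise per printed feature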
[2] = ATP-based viability of Huh7 replicon cells – cell-based, CellTiter-Glo luminescence, basal, 48 h, cytotoxicity control for HCV replication inhibitor project, primary screen (AID 1143); conditions: higher = more signal, called active from +8 up or from −8 down;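 further: Huh7 hepatoma cells carrying a hepatitis C replication reporter with no stimulus; test concentration not given here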
[3] = Pseudomonas biofilm growth suppression – PAO1 strain, BacTiter-Glo luminescence, LB-PBS, primary screen (AID 1144); conditions: P. aeruginosa PAO1 biofilm, 12 h, higher = more signal
[4] = basal CRE-LacZ reporter activity in PC12 – cell-based, unstimulated, primary screen (AID 1145); conditions: no forskolin, luminescence, 4.5 h, higher = more signal, called active from +8 up or from −8 down
[5] = forskolin-driven CRE-LacZ activity in PC12 – cell-based, CRE-LacZ reporter, forskolin-stimulated, primary screen (AID 1146); conditions: luminescence, 4.5 h, higher = more signal, called active from +8 up or from −8 down;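 further: PC12 cells with 6xCRE LacZ reporter stimulated by forskolin 10 µM; beta-galactosidase reporter signal reflecting CREB driven transcription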
[6] = molecular target: Streptavidin (Streptomyces avidinii) (UniProt P22629); assay: compounds binding control protein streptavidin – biophysical, small-molecule microarray, 635/667 nm fluorescence, artefact control for SMM compound annotation, primary screen (AID 1147); conditions: higher = more signal;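 further: signal reflects streptavidin binding to arrayed compounds as a control protein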
Streptavidin (Streptomyces avidinii), sequence (P22629 whole entry, looked up): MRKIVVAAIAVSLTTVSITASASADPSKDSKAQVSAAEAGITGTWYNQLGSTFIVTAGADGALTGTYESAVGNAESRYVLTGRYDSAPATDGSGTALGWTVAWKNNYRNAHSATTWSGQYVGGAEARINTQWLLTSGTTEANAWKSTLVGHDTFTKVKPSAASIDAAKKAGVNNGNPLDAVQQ

[7] = probe aInhba binding on compound microarray – biochemical, small-molecule microarray, 635/667 nm fluorescence, primary screen (AID 1148); conditions: higher = more signal;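 further: score merges 667nm spot fluorescence with signal-to-noise for antibody binding to printed compounds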
Torsin-1A (Homo sapiens) [8] = molecular target: Torsin-1A (Homo sapiens) (UniProt O14656); assay: TOR1A wild-type binding on microarray – cell lysate, small-molecule microarray, lysate, 635/667 nm, primary screen (AID 1149); conditions: COS7 hTOR1A-WT lysate, 635 nm fluorescence, higher = more signal
Torsin-1A (Homo sapiens), sequence (O14656 whole entry, looked up): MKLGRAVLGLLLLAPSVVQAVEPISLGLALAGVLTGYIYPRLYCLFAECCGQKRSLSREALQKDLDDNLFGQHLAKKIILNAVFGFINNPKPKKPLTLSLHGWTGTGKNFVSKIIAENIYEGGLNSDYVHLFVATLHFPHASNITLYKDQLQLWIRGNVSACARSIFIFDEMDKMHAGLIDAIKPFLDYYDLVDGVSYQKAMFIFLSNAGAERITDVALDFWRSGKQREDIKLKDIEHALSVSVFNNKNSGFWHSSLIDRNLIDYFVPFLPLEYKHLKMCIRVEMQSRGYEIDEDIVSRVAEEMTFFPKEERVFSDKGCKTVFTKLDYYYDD

Torsin-1A (Homo sapiens) [9] = molecular target: Torsin-1A (Homo sapiens) (UniProt O14656); assay: torsin A mutant lysate binding on microarrays – cell lysate, small-molecule microarray, COS7 lysate, 635/667 nm fluorescence, primary screen (AID 1150); conditions: COS7 hTOR1A mutant lysate, 635 nm fluorescence, higher = more signal;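 further: score pools 667 nm emission and signal to noise measuring lysate protein binding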
[10] = tested on: Sonic hedgehog protein (Shh); assay: Sonic hedgehog microarray binding compounds – biochemical, small-molecule microarray, 635/667 nm fluorescence, primary screen (AID 1151); conditions: 635 nm fluorescence, higher = more signal;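 further: Shh protein binding to compounds spotted on small-molecule microarray slides; score combines spot fluorescence intensity with signal-to-noise across triplicate slides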
[11] = optical density shifts of acrAB sulA E. coli – strain DRC41, OD650, 48 h, E. coli filamentation inducer project, primary screen (AID 1152); conditions: higher = more signal, called active from +8 up or from −8 down;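 further: E. coli MC1000 strain DRC41 lacking acrAB efflux pump and sulA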
[12] = probe aLefty1 binding on compound microarray – biochemical, small-molecule microarray, 635/667 nm fluorescence, primary screen (AID 1153); conditions: higher = more signal;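 further: score merges spot fluorescence with signal-to-noise ratio from the scanned slide images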
[13] = plasmodial surface anion channel blockers, osmotic lysis – cell-based, P. falciparum Indochina, OD700, 1 h, primary screen (AID 1154); conditions: P. falciparum Indochina infected RBC osmotic lysis, higher = more signal, called active from +8 up or from −8 down
[14] = plasmodial surface anion channel blockers, osmotic lysis – cell-based, P. falciparum Indochina, OD700, 2 h, primary screen (AID 1155);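 further: lysis reports solute entry through the parasite surface anion channel PSAC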; conditions: P. falciparum Indochina infected erythrocytes, higher = more signal, called active from +8 up or from −8 down
[15] = changes in parasitized red cell lysis, either direction – P. falciparum Indochina, OD700, 3 h, PSAC antagonist project, primary screen (AID 1156); conditions: P. falciparum-infected erythrocytes, osmotic lysis, higher = more signal, called active from +8 up or from −8 down
[16] = plasmodial surface anion channel blockers, osmotic lysis – cell-based, P. falciparum Indochina, OD700, 18 h, primary screen (AID 1157); conditions: P. falciparum Indochina infected erythrocytes, osmotic lysis OD700, 18 h; higher = more signal, called active from +8 up or from −8 down
[17] = S6 kinase pathway phospho-S6 level changes – cell-based, A549, cytoblot, luminescence, serum-stimulated, primary screen (AID 1158); conditions: 5 h, higher = more signal;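 further: serum-stimulated A549 lung adenocarcinoma cells; signal is phosphorylated S6 detected by cytoblot immunostaining with HRP secondary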
[18] = molecular target: NADPH oxidase 2 (Homo sapiens) (UniProt P04839); assay: compounds shifting NOX2 Amplex Red fluorescence – cell-based, HEK293-NOX2, PMA-stimulated, NOX inhibitor project, primary screen (AID 1159); conditions: 45 min, higher = more signal, called active from +8 up or from −8 down; further: test concentration not given here
NADPH oxidase 2 (Homo sapiens), sequence (P04839 whole entry, looked up): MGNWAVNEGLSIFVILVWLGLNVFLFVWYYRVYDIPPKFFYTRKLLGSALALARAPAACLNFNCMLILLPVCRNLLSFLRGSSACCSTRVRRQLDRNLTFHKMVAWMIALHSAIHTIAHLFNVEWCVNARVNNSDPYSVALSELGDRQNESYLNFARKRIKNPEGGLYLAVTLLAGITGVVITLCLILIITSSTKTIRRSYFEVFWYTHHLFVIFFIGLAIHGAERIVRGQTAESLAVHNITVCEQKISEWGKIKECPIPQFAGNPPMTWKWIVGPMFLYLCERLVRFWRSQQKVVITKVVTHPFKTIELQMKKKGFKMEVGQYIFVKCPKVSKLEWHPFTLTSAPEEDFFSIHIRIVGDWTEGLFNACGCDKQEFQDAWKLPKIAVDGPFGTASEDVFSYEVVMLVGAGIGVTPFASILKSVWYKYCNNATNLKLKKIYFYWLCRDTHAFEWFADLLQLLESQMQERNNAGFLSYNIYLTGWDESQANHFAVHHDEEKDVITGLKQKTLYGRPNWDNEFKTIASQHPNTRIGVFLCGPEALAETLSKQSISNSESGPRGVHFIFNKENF

[19] = molecular target: NADPH oxidase 4 (Homo sapiens) (UniProt Q9NPH5); assay: compounds shifting NOX4 Amplex Red fluorescence – cell-based, HEK293-NOX4, tetracycline-induced, NOX inhibitor project, primary screen (AID 1160); conditions: HEK293-NOX4, Amplex Red H2O2 fluorescence, 45 min; higher = more signal, called active from +8 up or from −8 down
NADPH oxidase 4 (Homo sapiens), sequence (Q9NPH5 whole entry, looked up): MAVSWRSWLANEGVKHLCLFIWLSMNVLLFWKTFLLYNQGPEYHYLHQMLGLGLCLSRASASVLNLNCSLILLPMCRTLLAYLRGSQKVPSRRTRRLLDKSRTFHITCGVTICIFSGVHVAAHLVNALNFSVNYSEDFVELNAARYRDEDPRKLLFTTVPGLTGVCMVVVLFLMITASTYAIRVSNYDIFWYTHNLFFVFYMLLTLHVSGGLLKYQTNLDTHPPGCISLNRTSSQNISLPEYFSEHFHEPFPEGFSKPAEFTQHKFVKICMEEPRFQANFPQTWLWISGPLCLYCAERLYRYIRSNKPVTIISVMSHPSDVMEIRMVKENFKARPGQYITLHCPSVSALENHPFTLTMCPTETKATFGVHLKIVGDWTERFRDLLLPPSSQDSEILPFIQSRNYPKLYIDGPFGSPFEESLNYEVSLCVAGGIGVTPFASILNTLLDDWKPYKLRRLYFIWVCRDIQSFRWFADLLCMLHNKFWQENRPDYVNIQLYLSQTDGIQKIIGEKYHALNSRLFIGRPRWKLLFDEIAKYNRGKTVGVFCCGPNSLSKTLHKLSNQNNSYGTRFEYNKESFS

[20] = molecular target: NADPH oxidase 5 (Homo sapiens) (UniProt Q96PH1); assay: compounds shifting NOX5 Amplex Red fluorescence – cell-based, HEK293-NOX5, NOX inhibitor project, primary screen (AID 1161); conditions: HEK293-NOX5, ionomycin, 45 min, higher = more signal
NADPH oxidase 5 (Homo sapiens), sequence (Q96PH1 whole entry, looked up): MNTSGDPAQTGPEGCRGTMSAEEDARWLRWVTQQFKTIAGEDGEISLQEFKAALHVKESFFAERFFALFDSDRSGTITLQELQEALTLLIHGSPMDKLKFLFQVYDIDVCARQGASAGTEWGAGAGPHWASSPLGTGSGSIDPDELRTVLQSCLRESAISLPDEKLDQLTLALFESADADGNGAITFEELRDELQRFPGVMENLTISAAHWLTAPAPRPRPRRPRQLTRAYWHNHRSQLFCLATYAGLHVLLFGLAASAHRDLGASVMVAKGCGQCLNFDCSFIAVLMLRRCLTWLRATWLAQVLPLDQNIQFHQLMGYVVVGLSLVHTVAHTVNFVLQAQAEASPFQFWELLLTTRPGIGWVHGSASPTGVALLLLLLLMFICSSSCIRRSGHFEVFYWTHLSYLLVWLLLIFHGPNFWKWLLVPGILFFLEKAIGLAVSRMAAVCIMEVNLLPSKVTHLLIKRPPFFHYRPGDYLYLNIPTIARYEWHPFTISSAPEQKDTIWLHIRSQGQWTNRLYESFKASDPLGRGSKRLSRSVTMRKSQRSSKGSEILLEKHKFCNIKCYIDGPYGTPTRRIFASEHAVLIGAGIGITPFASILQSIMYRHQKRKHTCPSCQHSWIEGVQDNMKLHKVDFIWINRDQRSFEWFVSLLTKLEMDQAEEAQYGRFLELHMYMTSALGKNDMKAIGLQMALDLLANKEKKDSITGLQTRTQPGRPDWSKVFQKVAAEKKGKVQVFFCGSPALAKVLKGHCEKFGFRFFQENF

SMILES: COc1ccc(COC2OC[C@]3(C)[C@H]4C5=C(CN3C(=O)OC(C)(C)C)[C@H](C)C(CO)C(CO)C5CC[C@@H]24)cc1 (stereo not given in full)
- composite z-score [1]: 0.0447
- z-score [2]: -0.422 (inactive)
- z-score [3]: 0.669 (inactive)
- z-score [4]: 0.966 (inactive)
- z-score [5]: 1.99 (inactive)
- composite z-score [6]: 1.25
- composite z-score [7]: 0.483
- composite z-score (Torsin-1A (Homo sapiens) [8]): 1.32
- composite z-score (Torsin-1A (Homo sapiens) [9]): 0.156
- composite z-score [10]: 0.0407
- z-score [11]: -2.31 (inactive)
- composite z-score [12]: 0.638
- z-score [13]: 1.81 (inactive)
- z-score [14]: 0.0544 (inactive)
- z-score [15]: 1.95 (inactive)
- z-score [16]: 0.741 (inactive)
- z-score [17]: -0.139
- z-score [18]: -0.543 (inactive)
- z-score [19]: -3.44 (inactive)
- z-score [20]: -3.88

SMILES: COc1ccc([Si](C)(C)[C@@H]2[C@@H](CCO)O[C@]3(C(=O)N(Cc4ccc(N5C(=O)COc6ccccc65)cc4)c4ccccc43)[C@H]2C)cc1
- composite z-score [1]: 0.44
- z-score [2]: -7.31 (inactive)
- z-score [3]: -0.374 (inactive)
- z-score [4]: 0.804 (inactive)
- z-score [5]: 2.02 (inactive)
- composite z-score [6]: 0.636
- composite z-score [7]: 0.0261
- composite z-score (Torsin-1A (Homo sapiens) [8]): 0.436
- composite z-score (Torsin-1A (Homo sapiens) [9]): 0.586
- composite z-score [10]: 1.57
- z-score [11]: -0.163 (inactive)
- composite z-score [12]: 0.165
- z-score [13]: 3.9 (inactive)
- z-score [14]: 3.84 (inactive)
- z-score [15]: 0.746 (inactive)
- z-score [16]: 2.39 (inactive)
- z-score [17]: 0.866
- z-score [18]: 0.506 (inactive)
- z-score [19]: 1.46 (inactive)
- z-score [20]: 1.38

SMILES: CC(C)(C)OC(=O)CC[C@@]1(C(=O)NCC(O)CO)N=C(c2ccc(OCCCO)cc2)O[C@@H]1c1ccccc1N=[N+]=[N-] (stereo not given in full)
- composite z-score [1]: 0.849
- z-score [2]: -0.371 (inactive)
- z-score [3]: -1.18 (inactive)
- z-score [4]: -0.183 (inactive)
- z-score [5]: -0.173 (inactive)
- composite z-score [6]: 1.85
- composite z-score [7]: 0.289
- composite z-score (Torsin-1A (Homo sapiens) [8]): 1.45
- composite z-score (Torsin-1A (Homo sapiens) [9]): 1.76
- composite z-score [10]: 0.146
- z-score [11]: 1.99 (inactive)
- composite z-score [12]: 0.379
- z-score [13]: 31.9 (active)
- z-score [14]: 28.4 (active)
- z-score [15]: 3.82 (inactive)
- z-score [16]: 7.71 (inactive)
- z-score [17]: 0.123
- z-score [18]: -2.77 (inactive)
- z-score [19]: 1.03 (inactive)
- z-score [20]: -1.85

SMILES: COCCOC(=O)N1C(=O)[C@@]2(c3cc(C#Cc4ccc(OC)cc4)ccc31)[C@H](c1ccccc1OCCO)N1[C@H](c3ccccc3)[C@H](c3ccccc3)OC(=O)[C@H]1[C@@H]2C(=O)N1CCN(c2ncccn2)CC1
- composite z-score [1]: 0.418
- z-score [2]: -0.915 (inactive)
- z-score [3]: -0.418 (inactive)
- z-score [4]: -0.199 (inactive)
- z-score [5]: 0.298 (inactive)
- composite z-score [6]: 0.226
- composite z-score [7]: -0.0405
- composite z-score (Torsin-1A (Homo sapiens) [8]): 0.617
- composite z-score (Torsin-1A (Homo sapiens) [9]): 0.374
- composite z-score [10]: 1.05
- z-score [11]: 0.148 (inactive)
- composite z-score [12]: 0.118
- z-score [13]: 3.79 (inactive)
- z-score [14]: 3.04 (inactive)
- z-score [15]: 1.3 (inactive)
- z-score [16]: 1.76 (inactive)
- z-score [17]: -0.133
- z-score [18]: 0.978 (inactive)
- z-score [19]: -0.00787 (inactive)
- z-score [20]: 0.882

SMILES: COCCOC(=O)N1C(=O)[C@@]2(c3cc(C#Cc4ccc(OC)cc4)ccc31)[C@H](C(=O)N1CCCCCCC1)[C@H]1C(=O)O[C@H](c3ccccc3)[C@H](c3ccccc3)N1[C@@H]2c1ccc(OCCO)cc1
- composite z-score [1]: 0.812
- z-score [2]: -4.68 (inactive)
- z-score [3]: -1.97 (inactive)
- z-score [4]: 0.0857 (inactive)
- z-score [5]: -0.66 (inactive)
- composite z-score [6]: 1.67
- composite z-score [7]: 1.82
- composite z-score (Torsin-1A (Homo sapiens) [8]): 1.12
- composite z-score (Torsin-1A (Homo sapiens) [9]): 1.06
- composite z-score [10]: 2.15
- z-score [11]: 2.43 (inactive)
- composite z-score [12]: 2.36
- z-score [13]: 7.28 (inactive)
- z-score [14]: 1.09 (inactive)
- z-score [15]: 0.478 (inactive)
- z-score [16]: 0.442 (inactive)
- z-score [17]: 1.93
- z-score [18]: 0.453 (inactive)
- z-score [19]: 0.266 (inactive)
- z-score [20]: -0.169

SMILES: CCCCC(=C=CC[C@@H](O)c1ccccc1OCCO)CCO
- composite z-score [1]: -0.235
- z-score [2]: -0.717 (inactive)
- z-score [3]: -0.0652 (inactive)
- z-score [4]: 17.8 (active)
- z-score [5]: 0.905 (inactive)
- composite z-score [6]: -0.488
- composite z-score [7]: 0.0173
- composite z-score (Torsin-1A (Homo sapiens) [8]): -0.873
- composite z-score (Torsin-1A (Homo sapiens) [9]): 0.286
- composite z-score [10]: 0.134
- z-score [11]: 0.086 (inactive)
- composite z-score [12]: 0.0752
- z-score [13]: 9.77 (active)
- z-score [14]: 0.899 (inactive)
- z-score [15]: 0.631 (inactive)
- z-score [16]: 0.576 (inactive)
- z-score [17]: 0.289
- z-score [18]: -0.0172 (inactive)
- z-score [19]: -0.742 (inactive)
- z-score [20]: -1.71

SMILES: O=C1OCC=C[C@H]2OC34C=CCN(c5ccc6ccccc6c5)C(=O)[C@H]3N(CCCCCCO)C(=O)[C@@H]4[C@@H]12 (stereo not given in full)
- composite z-score [1]: -0.565
- z-score [2]: 0.165 (inactive)
- z-score [3]: 3.31 (inactive)
- z-score [4]: 0.471 (inactive)
- z-score [5]: -0.0042 (inactive)
- composite z-score [6]: -0.719
- composite z-score [7]: -0.018
- composite z-score (Torsin-1A (Homo sapiens) [8]): 1.62
- composite z-score (Torsin-1A (Homo sapiens) [9]): -1.69
- composite z-score [10]: -0.749
- z-score [11]: -0.0903 (inactive)
- composite z-score [12]: 0.0839
- z-score [13]: 3.18 (inactive)
- z-score [14]: 0.0422 (inactive)
- z-score [15]: 0.966 (inactive)
- z-score [16]: 0.525 (inactive)
- z-score [17]: -0.482
- z-score [18]: 1.36 (inactive)
- z-score [19]: 0.0322 (inactive)
- z-score [20]: 2.12

SMILES: CC1CC/C=C\[C@H]2OC34C=CCN(C(C)(C)C)C(=O)[C@H]3N(CCCCCCO)C(=O)[C@@H]4C2C(=O)O1 (stereo not given in full)
- composite z-score [1]: -0.293
- z-score [2]: 0.553 (inactive)
- z-score [3]: 0.0917 (inactive)
- z-score [4]: 0.74 (inactive)
- z-score [5]: -0.21 (inactive)
- composite z-score [6]: -0.727
- composite z-score [7]: -0.224
- composite z-score (Torsin-1A (Homo sapiens) [8]): -0.67
- composite z-score (Torsin-1A (Homo sapiens) [9]): -0.433
- composite z-score [10]: 0.611
- z-score [11]: 0.0837 (inactive)
- composite z-score [12]: -0.0501
- z-score [13]: 0.375 (inactive)
- z-score [14]: 0.794 (inactive)
- z-score [15]: 0.39 (inactive)
- z-score [16]: 0.771 (inactive)
- z-score [17]: -0.0989
- z-score [18]: 0.959 (inactive)
- z-score [19]: -0.0389 (inactive)
- z-score [20]: 1.77
